About 330 (25%) of roughly 1,300 compounds were called active. Only a sample is shown. Potency and affinity values are given separately. Values without a mark were called inactive. The rule behind the calls is not given here.
Test: MALME3 melanoma cell viability loss, dose response, orthogonal assay for MITF inhibitor project, CellTiter-Glo, cherry-picked (AID 493191)
Conditions: CellTiter-Glo luminescence, 24 h; series mostly up to 35 µM; activity change, negative = inhibition: at the top concentration
With `N/C(=N\OC(=O)Cc1cccs1)c1ccccc1` the “activity change, negative = inhibition” value was 3.27%. In the case of `Cc1ccn2c(Nc3ccccc3)c(-c3ccccn3)nc2c1`, the “activity change, negative = inhibition” value is reported as -31.3%. With `O=C(NC1CCCCC1)C(c1cccnc1)N(C(=O)CCl)c1cccc(Cl)c1` (stereo unspecified) the “activity change, negative = inhibition” value was -10.9%. With `CC1Cc2cc(-c3csc(N)n3)ccc2O1` (stereo unspecified) the “activity change, negative = inhibition” value was 6.44%. For `CCOc1ccc(C(=O)Nc2cccc(C(=O)O)c2C)cc1Cl`, the “activity change, negative = inhibition” value was 7.12%. In the case of `COc1ccc(NC(=O)c2cc(-c3ccccc3Cl)on2)cc1`, the “activity change, negative = inhibition” value is reported as 1.29%. For `CCOC(=O)c1ccc(NC(=O)c2ccnn2C)cc1`, the “activity change, negative = inhibition” value was 7.79%. For `O=C(O)c1ccc(C(=O)Nc2ccc(F)cc2)cc1`, the “activity change, negative = inhibition” value was -0.194%. In the case of `O=C(Cc1ccccc1)Nc1ccc(NC(=O)c2ccco2)nc1`, the “activity change, negative = inhibition” value is reported as 7.46%. With `CCOC(=O)c1ccc(NC(=O)c2ccc(C)c(S(=O)(=O)N3CCOCC3)c2)cc1` the “activity change, negative = inhibition” value was -8.59%. For `CCOc1ccc(NC(=O)c2ccccn2)cc1`, the “activity change, negative = inhibition” value was -30.9%. In the case of `COc1ccccc1NS(=O)(=O)c1cc(NC(=O)c2ccc(Cl)nc2)ccc1Cl`, the “activity change, negative = inhibition” value is reported as -5.32%. With `O=C1c2ccccc2S(=O)(=O)N1Cc1nc2ccccc2s1` the “activity change, negative = inhibition” value was -1.34%. In the case of `Cc1ccc2nc(-c3ccncc3)[nH]c2c1`, the “activity change, negative = inhibition” value is reported as -13.6%. In the case of `Fc1ccc(-c2nnc(-c3ccc(F)cc3)o2)cc1`, the “activity change, negative = inhibition” value is reported as -8.09%. In the case of `COCCCn1[nH]c2c3c(ccc2c1=O)C(=O)c1ccccc1C3=O`, the “activity change, negative = inhibition” value is reported as -28.8%. With `O=C(Nc1nc2ccsc2c(=O)s1)C1CCC1` the “activity change, negative = inhibition” value was 6.31%. For `CN(c1ccc(O)cc1)c1nc(O)c(C2=c3ccccc3=NC2=O)s1`, the “activity change, negative = inhibition” value was -6.42%. With `Cn1cc(C(=O)N/N=C/c2c(O)ccc3ccccc23)ccc1=O` the “activity change, negative = inhibition” value was -16.5%. For `Cc1cccc(-c2nc(C#N)c(NCc3ccco3)o2)c1`, the “activity change, negative = inhibition” value was 10.1%. In the case of `O=C(NC1CCCCCC1)c1cc2ccccc2oc1=O`, the “activity change, negative = inhibition” value is reported as -3.85%. In the case of `O=C(Nc1ccccc1)C1Cc2ccccc2CN1C(=O)c1ccco1` (stereo unspecified), the “activity change, negative = inhibition” value is reported as -4.95%. For `C=CCNc1nc(-c2ccccn2)nnc1-c1ccccc1`, the “activity change, negative = inhibition” value was -18.7%. With `COc1ccc(NC(=O)Nc2ccc(F)c(F)c2)c(OC)c1` the “activity change, negative = inhibition” value was 18.8%. For `CCOC(=O)c1ccc2c(c1)n(CC)c(/C=C/N(C)c1ccccc1)[n+]2CC`, the “activity change, negative = inhibition” value was -27.6%. For `CCn1c(/C=C/N(C)c2ccccc2)[n+](CC)c2ccc(Cl)cc21`, the “activity change, negative = inhibition” value was -25.4%. In the case of `Nc1c2c(=O)oc(-c3ccccc3)cc2nn1-c1ccccc1`, the “activity change, negative = inhibition” value is reported as -0.126%. With `COc1cccc(C(=O)N/N=C(/c2ccccc2)c2ccccn2)c1` the “activity change, negative = inhibition” value was -23.3%. In the case of `COc1cc(C(=O)Oc2c(CN3CCOCC3)cc(Cl)c3cccnc23)cc(OC)c1OC`, the “activity change, negative = inhibition” value is reported as -44.2%. In the case of `O=c1nc(N/N=C/c2ccccn2)cn[nH]1`, the “activity change, negative = inhibition” value is reported as -15.8%. For `CC(C)c1ccc(CNc2ncccn2)cc1`, the “activity change, negative = inhibition” value was -7.32%. With `CCCCN1CCc2c1nc1ccc(Br)cc1c2N` the “activity change, negative = inhibition” value was -43%. With `CCCOc1ccc(-c2c(=O)n(O)c3ccccc3[n+]2[O-])cc1` the “activity change, negative = inhibition” value was -6.65%. In the case of `BrC(=C\c1ccccc1)/C=N/n1cnnc1`, the “activity change, negative = inhibition” value is reported as -26.2%. For `Cc1ccc(C#CC[N+]2(CC#Cc3ccc(C)cc3)CCCCC2)cc1`, the “activity change, negative = inhibition” value was -38.5%. With `CN1C/C(=C/c2cccnc2)C(=O)/C(=C/c2cccnc2)C1` the “activity change, negative = inhibition” value was 11%. With `CC(C)N1C/C(=C/c2cccnc2)C(=O)/C(=C/c2cccnc2)C1` the “activity change, negative = inhibition” value was -31.7%. In the case of `Cc1cccc(OCc2nc3ccccc3n2C)c1`, the “activity change, negative = inhibition” value is reported as 1.51%. For `O=S(=O)(c1ccc(F)cc1)c1snnc1-c1ccccc1`, the “activity change, negative = inhibition” value was -12.4%. With `CCCOc1ccc(C(=O)C(CN2CCCC2)c2ccccc2)cc1` (stereo unspecified) the “activity change, negative = inhibition” value was -37.2%. For `O=C(CSc1ccc(Cl)cc1)NC1CCCC1`, the “activity change, negative = inhibition” value was -1.8%. For `O=C(/C=C/c1ccccc1Cl)NC1CCCCC1`, the “activity change, negative = inhibition” value was 8.1%. In the case of `O=C(CCCN1C(=O)S/C(=C\c2ccccc2)C1=O)NNC(=O)c1ccccc1O`, the “activity change, negative = inhibition” value is reported as -9.65%. With `N/C(=N\OC(=O)c1ccccc1Cl)c1ccccn1` the “activity change, negative = inhibition” value was -32.8%. With `Cc1ccc(C(=O)c2no[n+]([O-])c2C(=O)c2ccc(C)cc2)cc1` the “activity change, negative = inhibition” value was -26.9%. With `CN(C)c1ccc(/C=N\NC(=O)c2cccc3cc[nH]c23)cc1` the “activity change, negative = inhibition” value was 1.73%. With `CCOC(=O)N1CCN(C(=O)c2ccc(Cn3c(=S)[nH]c4ccc(Br)cc4c3=O)cc2)CC1` the “activity change, negative = inhibition” value was -20.7%. In the case of `CCC(=O)N1CCN(c2ccc(Cl)cc2NC(=O)c2ccc([N+](=O)[O-])o2)CC1`, the “activity change, negative = inhibition” value is reported as -43.4%. For `Cn1c(/C(C#N)=C/c2ccc(-c3ccc(S(N)(=O)=O)cc3)o2)nc2ccccc21`, the “activity change, negative = inhibition” value was -11.6%. For `Clc1c(-c2ccccc2)nc2ccccn12`, the “activity change, negative = inhibition” value was 4.22%. With `Cc1cc(N2CCOCC2)n2ncc(-c3ccccc3Cl)c2n1` the “activity change, negative = inhibition” value was -2.42%. In the case of `Cc1cc(C(=O)CN2C(=O)c3ccccc3S2(=O)=O)c(C)n1-c1ccccc1`, the “activity change, negative = inhibition” value is reported as -2.78%. For `C#Cc1cccc(NC(=O)CSc2nnc(-c3ccc(C(F)(F)F)cn3)o2)c1`, the “activity change, negative = inhibition” value was 7.2%. With `CCCN(CC(=O)Nc1ccccc1C)C(=O)CCl` the “activity change, negative = inhibition” value was -20.5%. For `Cc1ccc2c(c1)Oc1ccc(NC(=O)CCl)cc1C(=O)N2`, the “activity change, negative = inhibition” value was -38.9%. In the case of `Cc1ccc(CC(=O)Nc2ccc(Cl)cn2)cc1`, the “activity change, negative = inhibition” value is reported as 7.43%. In the case of `CS(=O)(=O)c1ccc2nc(NC(=O)c3ccccc3Br)sc2c1`, the “activity change, negative = inhibition” value is reported as 13.2%. For `O=C(c1ccc(F)cc1)C(CN1CCOCC1)c1ccccc1` (stereo unspecified), the “activity change, negative = inhibition” value was -21.3%. For `COc1ccc(S(=O)NC2CCCCC2)c(OC)c1C` (stereo unspecified), the “activity change, negative = inhibition” value was -5.41%. In the case of `COc1cc(CN2CCC(Cc3ccccc3)CC2)cc(OC)c1OC`, the “activity change, negative = inhibition” value is reported as 7.73%. For `CC(=O)c1ccc(S(=O)(=O)N2CCN(C(=O)/C=C/c3ccc4ccccc4n3)CC2)cc1`, the “activity change, negative = inhibition” value was -3.46%. With `COc1ccc(NC(=O)c2cc3ccccc3[nH]2)cc1` the “activity change, negative = inhibition” value was 3.96%. In the case of `COc1ccc2cc3cc(C(=O)NCCc4ccc(OC)c(OC)c4)oc3nc2c1`, the “activity change, negative = inhibition” value is reported as -18.4%. For `Cc1cc(O)ccc1Nc1nc(-c2cccnc2)cs1`, the “activity change, negative = inhibition” value was 3.74%. In the case of `CCOC(=O)C1CCCN(C(=O)C2CCN(S(=O)(=O)CC)CC2)C1` (stereo unspecified), the “activity change, negative = inhibition” value is reported as 1.71%. For `CCOc1ccc(OCc2ccc(C(=O)N/N=C(\C)c3ccccn3)cc2)cc1`, the “activity change, negative = inhibition” value was -39.2%. For `CCOC(=O)c1ccc(NC(=O)Cc2cccs2)cc1`, the “activity change, negative = inhibition” value was -16.7%. For `CCc1ccc(Nc2nc(C)cc(C)n2)cc1`, the “activity change, negative = inhibition” value was -3.27%. For `CCOC(=O)c1ccc(NC(=O)CC2SCCNC2=O)cc1` (stereo unspecified), the “activity change, negative = inhibition” value was -0.676%. For `COc1ccccc1-c1nnc(-c2ccc(C)cc2)o1`, the “activity change, negative = inhibition” value was -5.25%. With `COCCNC(=O)c1cc2sc3ccccc3c2s1` the “activity change, negative = inhibition” value was 8.29%. For `O=C(N/N=C/c1cc(Cl)ccc1O)c1ccncc1`, the “activity change, negative = inhibition” value was -30.2%. In the case of `COc1cc2nc(SCC(=O)NCc3ccco3)n(Cc3ccc(Cl)cc3)c(=O)c2cc1OC`, the “activity change, negative = inhibition” value is reported as -14.3%. In the case of `CCCCCCN1C=CC(=C2C(=O)c3ccccc3C2=O)C=C1`, the “activity change, negative = inhibition” value is reported as -26.2%. For `CC1CCN(Cc2nc(-c3ccc(Cl)cc3)no2)CC1`, the “activity change, negative = inhibition” value was 3.04%. In the case of `CC1CC(C)C[N+](=C2C=C(N3CCCC3)CC(C)(C)C2)C1` (stereo unspecified), the “activity change, negative = inhibition” value is reported as -24.1%.
